Source: PubChem BioAssay
ELG1 genotoxic: inducers of genotoxicity in HEK293T ELG1-luciferase cells | HEK293T ELG1-luciferase reporter, luminescence, 16 h | Potency, µM (doses to about 46 µM), for the others: at the top dose activity change, positive = activation, most hits filed as activators | 1.3% of 330,000 active | AID 504466; also: % of control where 0% means no effect; nearly all actives have a fitted effect of over 60% in size
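HEK293T cells expressing luciferase-tagged ELG1 were treated with compound or DMSO for 16 hr at 37°C. Luciferase activity was then read after 30 min with ONE-Glo at room temperature; rising signal flags genetic stress.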
Rab9 prom act: activators of Rab9 promoter. 2.8% of 320,000 active. Potency, µM (top dose mostly 9.22 µM), without a hit: at the top dose activation, negative = inhibition, hits mostly activators. Huh7 Rab9 promoter-luciferase reporter, luminescence, 24 h. AID 485297; also: % of control where 0% means no effect; nearly all actives have a fitted effect of over 60% in size
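Luminescence read-out: Huh7 cells stably expressing Rab9-luciferase, treated 24 h with compound at 37 °C, then lysed with luciferase reagent for 10 min at ambient before reading.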
SMN2 splice up: SMN2 splice variant enhancement | Potency, µM (doses to about 46.1 µM), for inactives: at the top dose activity change, positive = activation, most hits filed as activators | HEK293 SMN2-luciferase splicing reporter, luminescence, 30-36 h | 2.8% of 210,000 active | AID 1458; also: % of control where 0% means no effect; nearly all actives have a fitted effect of over 55% in size
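HEK293 cells carry an SMN2 […]–luciferase reporter in which exon 7 inclusion puts luciferase in frame. Cells were plated 10-12 h before compound addition, then incubated 30-36 h at 37C. ONE-Glo luminescence was read; sodium butyrate at 4.5 mM final served as control.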
Luc counter: Kinase-Glo luciferase inhibition (counter-screen); Kinase-Glo luciferase, ATP luminescence, 8 min; Potency, µM (series often up to 38.3 µM), for inactives: at the top dose activity change, negative = inhibition, usual class: inhibitors; 0.28% of 200,000 active; AID 1379; also: % is scaled to controls: 0 for no effect and ±100 for the full control effect; nearly all actives have a fitted effect of over 60% in size
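Light output from Kinase-Glo luciferase with luciferin and 10 uM ATP in 50 mM imidazole pH 7.2, KCl, MgCl2, Tween 20, BSA; compound pin-delivered, 8-min ambient incubation, then luminescence read.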
NPC1 prom act: activators of NPC1 promoter | Huh7 NPC1 promoter luciferase reporter, 24 h | Potency, µM (doses to about 9.22 µM), inactives show at the top dose activation, hits mostly activators | 2.4% of 320,000 active | AID 485313; also: % of control where 0% means no effect; nearly all actives have a fitted effect of over 60% in size
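Quantitative HTS used a cell-based reporter: Huh7 cells stably bearing the NPC1 promoter upstream of luciferase were treated with compounds for 24 h, and promoter activation was read as luminescence.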
FLuc counter: inhibits or activates purified firefly luciferase, miR-21 counter-screen; Potency, µM (series often up to 57.5 µM), for the others: top-dose activity change, negative = inhibition, actives largely listed as inhibitors; P08659; AID 588342; purified FLuc, Km substrates, luminescence inhibition; 6.9% of 360,000 active;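 also: plate controls were vehicle for no effect and reference inhibitor for full effect; nearly all actives have a fitted effect of over 55% in size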
Target sequence (P08659 whole entry, looked up): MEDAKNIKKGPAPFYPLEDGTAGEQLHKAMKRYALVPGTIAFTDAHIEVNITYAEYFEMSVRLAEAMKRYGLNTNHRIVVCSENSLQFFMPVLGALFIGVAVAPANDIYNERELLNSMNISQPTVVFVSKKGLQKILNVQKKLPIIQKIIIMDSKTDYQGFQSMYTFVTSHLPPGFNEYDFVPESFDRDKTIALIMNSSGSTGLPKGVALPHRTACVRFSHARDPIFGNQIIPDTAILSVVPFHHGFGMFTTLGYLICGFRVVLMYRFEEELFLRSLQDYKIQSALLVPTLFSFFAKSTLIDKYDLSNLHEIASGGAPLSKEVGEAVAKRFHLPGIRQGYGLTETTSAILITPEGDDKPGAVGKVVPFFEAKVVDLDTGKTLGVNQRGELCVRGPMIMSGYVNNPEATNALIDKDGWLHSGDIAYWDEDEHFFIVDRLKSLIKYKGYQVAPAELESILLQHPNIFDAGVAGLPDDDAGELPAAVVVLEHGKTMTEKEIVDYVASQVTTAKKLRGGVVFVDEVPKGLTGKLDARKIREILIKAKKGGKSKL
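Purified P. pyralis luciferase (10nM final) with 10uM D-luciferin and 10uM ATP (Km levels) in 50mM Tris acetate pH 7.5, 10mM Mg acetate, 0.01% Tween-20, 0.05% BSA; qHTS 6-point titration, ~60 µM downward; luminescence read.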
* hit, by the source's call; ? = inconclusive; nt = no result shown; ! = a repeat was not active; [ ] = another dose, or the depositor's remark. Hits are enriched below; roughly 7.5% of the tested compounds scored in any of these assays. Calls follow the shape of the dose curve; as a rule, active = well fitted curve in the direction sought with a large enough effect; inconclusive = small, poorly fitted or top-dose-only effect, or another doubt; inactive = no such curve, though single readings can be large; an effect the other way counts as inactive or inconclusive. Potency is read from the fitted curve at half-maximal effect.

SMILES	ELG1 genotoxic	Rab9 prom act	SMN2 splice up	Luc counter	NPC1 prom act	FLuc counter
Cc1nnc(NC(=O)c2ccc(-c3cccc(C(F)(F)F)c3)o2)s1	3.2%	11.2%	?	1.9%	1.8%	2.8%
CCSc1cc(C)nc2c(-c3ccccc3)cnn12	9.2µM*	-4.4%	nt	nt	-5.7%	3.01µM*
CC(C)Oc1ccc(CNC(=O)C2CCCCN2S(=O)(=O)c2ccc(F)cc2)cc1 (stereo not given)	nt	nt	nt	nt	nt	1.8%
COc1ccc(Br)c(-c2nnc(CS(=O)(=O)c3ccccc3)o2)c1	?	2.82µM*	nt	nt	?	19µM*
CC(=O)Cc1nsc(NC(=O)c2cc(-c3ccccc3Cl)oc2C)n1	3.0%	-11.0%	-5.5%	-2.8%	1.6%	?
CC1(C)CC(=O)C=C(NC2CCCC(O)C2)C1 (stereo not given)	0.6%	6.5%	nt	nt	8.1%	-1.7%
O=C(NCCc1c[nH]c2ccccc12)c1ccc2c(c1)OCO2	?	1.26µM*	nt	nt	1.12µM*	6.75µM*
COc1ccc(/C=C2\CCC(C3CCCC3)C2=O)cc1 (stereo not given)	?	3.55µM*	nt	nt	3.98µM*	0.477µM*
COC(=O)c1ccc(OCC(=O)c2ccc(O)cc2O)cc1	9.9%	4.4%	-6.8%	-6.1%	?	6.75µM*
CC(C)c1csc(CN2CCC(n3nccc3NC(=O)Cc3ccccc3)CC2)n1	-5.0%	3.2%	nt	nt	-0.6%	-0.9%
O=C(N/N=C\c1ccc2c(c1)OCO2)c1cncc(Br)c1	-13.6%	15.0%	nt	nt	12.0%	?
Cc1ccc2nc(-c3ccc(N4C(=NC(=O)CCC(=O)O)SC5CS(=O)(=O)CC54)cc3)sc2c1 (stereo not given)	?	4.47µM*	nt	nt	?	10.7µM*
O=C(NCCO)Nc1ccc2nsnc2c1	0.2%	-0.1%	-2.2%	2.8%	-4.5%	1.1%
Cc1nn2cc(-c3ccc(N)cc3)nc2s1	?	1µM*	12.6µM*	-17.2%	1µM*	10.7µM*
CN(C(=O)c1cccnc1)c1nnc(-c2ccccn2)s1	?	?	nt	-2.1%	?	19µM*
c1ccc(CN2CC[C@@H](CNc3ncnc4ccccc34)C2)cc1	nt	nt	-27.8%[9.22 µM]	-0.8%[7.66 µM]	nt	nt
COc1ccc(-c2cn3cc(C)ccc3n2)cc1F	?	0.355µM*	0.562µM*	-20.0%	0.355µM*	0.239µM*
CCc1ccc(/C=C2\Oc3c(ccc(O)c3CN3CCN(C)CC3)C2=O)cc1	8.5%	-0.1%	nt	nt	?	12µM*
CC(=O)Cc1nsc(NC(=O)c2ccc(-c3ccc(Cl)cc3Cl)o2)n1	-3.0%	2.8%	-2.0%	-3.6%	2.6%	6.75µM*
Cc1ccc(NC(=O)CCCSc2ccccc2)cc1S(=O)(=O)N1CCOCC1	-14.3%	-5.9%	-34.3%	2.8%	-0.1%	0.3%
Cc1ccc(S(=O)(=O)N2CCCCC2)cc1NC(=O)C1CC1	0.8%	nt	nt	nt	nt	nt
COc1ccc(NC(=O)Nc2ccc(CC(=O)O)cc2)cc1	-2.4%	3.8%	2.4%	-0.9%	-2.2%	13.5µM*
Cc1ccc(NN=C2c3ccccc3-c3ccccc32)cc1	?	?	27.4%	-0.7%	?	15.1µM*
O=C(Nc1ccc(Nc2ccccc2)cc1)Nc1ccccc1Cl	?	?	nt	nt	?	10.7µM*
CCOC(=O)Cc1csc(NC(=O)COc2ccccc2OCC)n1	0.8%	5.6%	-5.1%	-5.0%	1.1%	-2.7%
SMILES	ELG1 genotoxic	Rab9 prom act	SMN2 splice up	Luc counter	NPC1 prom act	FLuc counter
CN(c1ccccc1)S(=O)(=O)c1nnc(NC(=O)C2CCCCC2)s1	1.5%	2.6%	nt	nt	-1.8%	0.675µM*!
Cc1cc(C)c2nc(C)cc(Nc3cccc(C(=O)O)c3)c2c1	nt	nt	-0.4%	nt	nt	-2.0%
Cn1cc(CCCC(=O)NCc2ccccc2Cl)c2ccccc21	nt	nt	nt	nt	nt	2.0%
Cc1cnc(SCc2ccc(Cl)cc2Cl)[nH]c1=O	8.2%	-3.0%	nt	nt	-0.7%	21.3µM*
CCOc1ccccc1-c1nnc(CS(=O)(=O)c2ccccc2)o1	0.3%	7.1%	nt	nt	?	-0.6%
Cc1ccc(-c2nc(NC(=O)CSc3ncn[nH]3)ns2)cc1	6.1%	16.3%	nt	nt	3.4%	16.9µM*
CN(C(=O)c1ccccn1)c1nnc(-c2cnccn2)s1	?	?	nt	nt	?	10.7µM*
CC(C)C1=CC2=CC[C@@H]3[C@@](C)(C(=O)O)CCC[C@]3(C)C2CC1 (stereo not given in full)	nt	nt	nt	0.4%	nt	nt
c1ccc2c(N3CCOCC3)c3c(nc2c1)CCC3	-7.6%	-1.7%	nt	nt	-4.4%	0.5%
O=C1/C(=C/c2ccc(N3CCCC3)cc2)NC(=S)N1C1CC1	-2.5%	?	-11.7%	-5.9%	4.3%	12µM*
CCOC(=O)C(=CNc1ccc(C)cc1C)C(=O)OCC	-1.5%	-6.9%	1.8%	2.6%	-0.5%	15.1µM*
O=C(Nc1ncccc1Cl)C1COc2ccccc2O1 (stereo not given)	?	9.1%	-15.2%	-5.0%	-2.1%	16.9µM*
Cc1ccc(C)c(N2CCN(C(=O)c3ccc(Nc4nc5ccccc5n5nnnc45)cc3)CC2)c1	nt	nt	8.5%	nt	nt	-0.3%
CC[C@H](C)C(N)c1cn([C@@H](CC(N)=O)C(=O)N2CCNCC2)nn1 (stereo not given in full)	5.5%	-0.8%	nt	nt	-0.9%	3.6%
Cc1nonc1CN(C)C(=O)c1cc(COc2ccc(F)cc2Cl)on1	9.2%	19.1%	nt	nt	27.5%	?
CCC(=O)Nc1ccc(NC(=O)c2ccccn2)cn1	2.51µM*	0.631µM*	14.1µM*	-18.1%	1.26µM*	10.7µM*
Cc1ccc(C(=O)Nc2ccc(SC(F)F)cc2)s1	?	1.26µM*	7.08µM*	-1.4%	2.82µM*	6.75µM*
O=C(NCCc1c[nH]c2ccccc12)c1ccc2[nH]c(=O)c(=O)[nH]c2c1	1.4%	2.6%	nt	nt	0.1%	-2.8%
COc1cc2c(cc1NC(=O)C1CCCO1)oc1ccccc12 (stereo not given)	4.61µM*	3.55µM*	25.1µM*	2.4%	3.98µM*	6.01µM*
N#CCCCS(=O)(=O)c1ccccc1	nt	nt	8.6%	-0.4%	nt	nt
O[C@@](CCN1CCCCC1)(c1ccccc1)C1CCCCC1	nt	nt	-13.1%[20.6 µM]	-0.8%[17.1 µM]	nt	nt
Cc1ccc(-c2cc(C(=O)NCc3cnn(C)c3C)c3cc(Br)ccc3n2)cc1	5.6%	1.4%	14.9%	-5.4%	18.3%	2.13µM*
CC(=O)Cc1nsc(NC(=O)c2ccc(-c3cccc(C(F)(F)F)c3)o2)n1	-3.1%	1.4%	?	2.0%	0.3%	9.53µM*
O=C(N/N=C/c1ccc([N+](=O)[O-])o1)c1cc(-c2ccncc2)nc2ccccc12	-5.6%	-16.5%	-21.9%	-11.2%	-18.2%	?
COc1ccc(S(=O)(=O)N2Cc3ccccc3CC2C(=O)Nc2nccs2)cc1 (stereo not given)	12.4%	5.8%	?	4.4%	17.8%	-13.5%
Cc1ccc(/C=C(\C#N)C(=O)Nc2cccc(Br)c2)o1	nt	nt	1.4%	nt	nt	2.1%
